# In paper PMC4336329 (PLoS ONE, 2015):
# The whole screen tested about 310,000 compounds, of which about 14,000 (4.5%) showed an effect of 50% or more. Effects have a minus sign here. The entries come from a sample that favours strong results as a whole.
# Biological target: human ether-à-go-go-related gene (hERG) potassium channel (human, UniProt Q12809)
# Assay: primary screen, population patch clamp on CHO cells stably expressing hERG; higher = less effect of the substance
# 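Also: peak tail current of the secondary pulse compared with the same well before compound.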
# Sequence of human ether-à-go-go-related gene (hERG) potassium channel (Q12809 whole entry, looked up): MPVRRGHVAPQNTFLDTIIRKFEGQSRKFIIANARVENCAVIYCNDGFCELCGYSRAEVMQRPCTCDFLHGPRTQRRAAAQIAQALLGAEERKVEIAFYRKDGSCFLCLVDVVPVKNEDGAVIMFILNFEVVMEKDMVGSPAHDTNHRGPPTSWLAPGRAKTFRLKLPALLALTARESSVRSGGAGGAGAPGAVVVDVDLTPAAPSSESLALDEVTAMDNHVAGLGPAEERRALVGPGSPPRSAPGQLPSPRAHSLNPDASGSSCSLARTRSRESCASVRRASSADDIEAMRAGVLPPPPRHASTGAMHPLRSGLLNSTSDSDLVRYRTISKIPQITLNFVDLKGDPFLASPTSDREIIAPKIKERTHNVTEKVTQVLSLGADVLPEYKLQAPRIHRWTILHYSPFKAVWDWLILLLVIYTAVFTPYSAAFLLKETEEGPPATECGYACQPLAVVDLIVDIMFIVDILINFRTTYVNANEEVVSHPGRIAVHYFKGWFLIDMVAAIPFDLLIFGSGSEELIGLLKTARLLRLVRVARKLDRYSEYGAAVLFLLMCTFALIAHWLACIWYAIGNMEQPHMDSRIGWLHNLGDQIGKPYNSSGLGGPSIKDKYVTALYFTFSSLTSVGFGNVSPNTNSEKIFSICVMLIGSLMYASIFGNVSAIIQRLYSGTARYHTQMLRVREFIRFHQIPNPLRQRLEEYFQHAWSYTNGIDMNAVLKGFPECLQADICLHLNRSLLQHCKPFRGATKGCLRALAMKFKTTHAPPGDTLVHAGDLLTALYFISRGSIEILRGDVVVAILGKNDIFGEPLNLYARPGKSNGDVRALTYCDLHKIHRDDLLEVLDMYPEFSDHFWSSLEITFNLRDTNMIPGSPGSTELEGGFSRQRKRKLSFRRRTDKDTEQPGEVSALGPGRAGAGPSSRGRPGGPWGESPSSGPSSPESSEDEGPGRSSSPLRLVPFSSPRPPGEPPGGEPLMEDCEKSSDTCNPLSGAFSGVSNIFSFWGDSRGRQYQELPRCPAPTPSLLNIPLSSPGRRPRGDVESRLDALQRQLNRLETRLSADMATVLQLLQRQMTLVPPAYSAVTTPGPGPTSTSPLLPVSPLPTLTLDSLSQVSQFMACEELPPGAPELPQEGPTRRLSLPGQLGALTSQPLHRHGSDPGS
row,Compound,"hERG current change (%, negative = inhibition) at 10uM [%]"
1,Cc1cc(C)c(S(=O)(=O)/N=C2/C=C(Sc3ncn[nH]3)C(=O)c3ccccc32)cc1C,18.2
2,COC(=O)c1cccc(Oc2cccc(C(F)(F)F)c2)n1,13
3,CCCC(=O)NC(=S)Nc1cccc(NC(=O)c2ccccc2)c1,-1.54
4,c1ccc(C2=Nn3c(nnc3-c3ccco3)SC2)cc1,-25.9
5,O=C(CCCCn1c(=S)[nH]c2ccsc2c1=O)NCc1ccco1,16.6
6,Cc1c(C(=O)NC2=NCCS2)oc2ccccc12,-25.4
7,O=S(=O)(c1ccccc1F)N1CCN(Cc2cc3c(cc2O)OCO3)CC1,-11.8
8,CCOC(=O)C1CCN(c2ccc([N+](=O)[O-])c(C(C)=O)c2)CC1,-11.8
9,NC(=O)CSc1oc(-c2ccc(F)cc2)nc1S(=O)(=O)c1ccccc1,-8.24
10,CCn1c(SCC(=O)c2ccc(OC)cc2)nnc1C1CC1,6.73
11,O=C(NCc1ccc2c(c1)OCO2)c1ccc(COc2cc(Cl)ccc2Cl)o1,11.7
12,S=C(Nc1ccc2nc(-c3ccccn3)c(-c3ccccn3)nc2c1)N1CCOCC1,-69.6
13,CC(C)OC(=O)/C(C#N)=C\c1cccnc1,26.3
14,Cc1onc(-c2c(Cl)cccc2Cl)c1C(=O)n1nnc2ccccc21,-3.48
15,C(#Cc1ccccc1)C[N+]1(CC#Cc2ccccc2)CCCCC1.[Br-],-55.8
16,OCC1(Cc2cccc(Cl)c2)CCCN(Cc2ccc(F)c(F)c2)C1 (centres unmarked),-51.2
17,O=C(c1ccc(Cn2c(=S)[nH]c3ccccc3c2=O)cc1)N1CCN(c2ccccn2)CC1,8.99
18,O=[N+]([O-])c1ccc2c(OCc3nnc(-c4ccccc4Br)o3)ncnc2c1,-74.1
19,COc1ccc(CCNC(=O)CCc2nc3ccccc3[nH]2)cc1OC,-7.59
20,CSCCCN1CCC(n2nccc2NC(=O)CCCc2ccccc2)CC1,-62.5
21,CC(=O)OCCNc1cc(Sc2nc3ccccc3[nH]2)c2nonc2c1[N+](=O)[O-],-12.1
22,Cc1cccc(NC(=O)CSc2nc3nc(C)cc(C)n3n2)c1,-32.6
23,Cc1ccc(S(=O)(=O)Nc2cc(C(=O)O)ccc2N2CCCCC2)cc1,9.4
24,COc1ccc(NC(=O)c2sccc2-n2cccc2)cc1,3.64

row,Compound,"hERG current change (%, negative = inhibition) at 10uM [%]"
1,Cc1oc2cc(Br)c(O)c(Br)c2c1-c1ccccc1,-13.5
2,CC(C)C[C@H](NC(=O)c1nc[nH]c1C(=O)NC1CCN(C(=O)OC(C)(C)C)CC1)C(=O)OCc1ccccc1,3.48
3,CCOC(=O)c1c(NC(=O)CSc2nnc3c(n2)[nH]c2ccccc23)sc2c1CCN(C)C2,-6.08
4,COc1ccccc1C(=O)N/C(=C\c1ccc(Br)cc1)C(=O)NCC(=O)O,1.78
5,Cc1ccc2nc(/N=C(\N)NC(=O)NC3CCCCC3)nc(C)c2c1,-76.4
6,CCC1(CC)C(=O)C2=C3C1[C@H](C(=O)OC)C=C(C(=O)OC)C[C@H]3[C@H]1C(=O)NC(=O)[C@H]1[C@H]2C (some centres unmarked),3.57
7,CN(C)Cc1c(O)ccc2occ(C(=O)c3ccccc3)c12,-52.8
8,CCc1ccc(N2CCN(CCNC(=O)Nc3ccc(OC)cc3)CC2)cc1,-29.9
9,C=CCn1cc(C(=O)NCC2CCCO2)c(=O)c2cc(S(=O)(=O)N3CCCCCC3)ccc21 (centres unmarked),-48.1
10,CC(NC1c2ccccc2-c2ccccc21)c1ccccc1 (centres unmarked),9.54
11,CC1=C(C(=O)OCc2ccccc2)C(c2ccsc2)C(C#N)=C(N)O1 (centres unmarked),-6.93
12,COCCNC(=O)CN(C(=O)CCC(=O)Nc1ccccn1)c1ccc(C)c(C)c1,16
13,COc1ccc2c(c1)C(C)=CC(C)(C)N2C(=O)Nc1ccccc1,-14.9
14,CC(C)Oc1ccc(OCCn2c(S(=O)(=O)O)nc3c(N)ncnc32)cc1,15.9
15,COc1ccc(CCNC(=O)/C(=C/c2cccnc2)NC(=O)c2ccccc2)cc1OC,-3.35
16,CC(C)CC(=O)Nc1ccc2c(c1)nc(CCN1CCCCC1)n2C,-9.9
17,Cc1cc(Cl)ccc1OCC(=O)NNC(=O)c1cnccn1,11.6
18,CC(NC(=O)COC(=O)c1ccc([N+](=O)[O-])s1)c1ccccc1 (centres unmarked),-20.8
19,O=C(NCc1ccccc1)C1Cc2ccccc2CN1C(=O)c1ccco1 (centres unmarked),-12.2
20,CCCCOc1nc2ccccc2nc1NS(=O)(=O)c1ccc(F)cc1,-5.01
21,CN=C1S/C(=C\c2ccc(Cl)cc2)C(=O)N1C,27
22,CC[C@H]1CN(C)CCc2c([nH]c3ccccc23)C(=O)C[C@@H]1/C(=C\OC)C(=O)OC,-69.5
23,O=C(O)CCNC(=O)/C(=C/C=C/c1ccccc1)NC(=O)c1ccccc1,16.6
